Data on 17 compounds can be found in PubChem BioAssay (EPA / NIEHS).

“And” between values parts separate entries of the source, which are not always exact repeats. Equal values may be shown once. The source holds several records for some structures; these can differ, active in one and inactive in another. The source made the active and inactive calls. Rule for the calls: active = hit-call score of the fitted dose curve at least 0.9, where 1 is the maximum; inactive = score below 0.9.

In general, AC50 refers to the concentration at which the activity in the assay is half-maximal.

Read-out in test [1]: TIMP metallopeptidase inhibitor 2 (TIMP2), TIMP2 (gene 7077)
The test can be described thus: BSK_KF3CT_TIMP2: BioMAP Diversity Plus: KF3CT Assay for TIMP metallopeptidase inhibitor 2 (TIMP2) Biomarker Activity (AID 2283071). The following applies: primary human keratinocytes with fibroblasts; actives raise or lower the signal. In a few lines: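 TIMP-2 measured by ELISA at 24 h in human keratinocyte/fibroblast primary co-cultures exposed to chemicals. Both increases and decreases were fitted against DMSO. Parallel cultures were stained with SRB for total protein as an overt-cytotoxicity check.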

Read-out in test [2]: Transforming growth factor beta 1 (TGFb1), TGFB1 (gene 7040)
The test can be described thus: BSK_KF3CT_TGFb1: BioMAP Diversity Plus: KF3CT Assay for Transforming growth factor beta 1 (TGFb1) Biomarker Activity (AID 2283072). The following applies: primary human keratinocytes with fibroblasts; actives raise or lower the signal. In a few lines: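 ELISA quantifies TGF-b1 at 24 h post-dose in a primary human skin co-culture of keratinocytes and fibroblasts, with gain or loss judged against DMSO. Parallel SRB total-protein staining flags overt cytotoxicity.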

Read-out in test [3]: C-C motif chemokine 2 (Homo sapiens) (UniProt P13500)
The test can be described thus: BSK_KF3CT_MCP1: BioMAP Diversity Plus: KF3CT Assay for Monocyte Chemoattractant Protein 1 (MCP1/CCL2) Biomarker Activity (AID 2283073). The note with it: primary human keratinocytes with fibroblasts; actives raise or lower the signal. In a few lines: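 KF3CT skin co-culture (keratinocytes/foreskin fibroblasts), 24 h post-dose; MCP-1 by ELISA; gain/loss of signal fit bidirectionally vs DMSO baseline.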

Read-out in test [4]: Matrix Metallopeptidase 9 (MMP9), MMP9 (gene 4318)
The test can be described thus: BSK_KF3CT_MMP9: BioMAP Diversity Plus: KF3CT Assay for Matrix Metallopeptidase 9 (MMP9) Biomarker Activity (AID 2283074).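 For AC50: MMP9 protein level quantified by ELISA in the co-culture.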 The note with it: primary human keratinocytes with fibroblasts; actives raise or lower the signal. Put shortly:
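Values come from bidirectional fitting relative to DMSO of MMP-9 levels, which were measured by ELISA. Measurements were taken 24 h after chemical dosing of a keratinocyte and foreskin fibroblast co-culture.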

Read-out in test [5]: urokinase plasminogen activator (uPA), PLAU (gene 5328)
Description: BSK_KF3CT_uPA: BioMAP Diversity Plus: KF3CT Assay for urokinase plasminogen activator (uPA) Biomarker Activity (AID 2283075). The following applies: primary human keratinocytes with fibroblasts; actives raise or lower the signal. Put shortly:
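Values derive from bidirectional fitting against DMSO controls. Keratinocyte/foreskin fibroblast co-cultures received chemical; 24 h later uPA was detected by ELISA, with SRB total-protein staining in parallel wells for overt cytotoxicity.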

Read-out in the next test: CD40, CD40 (gene 958)
The test can be described thus: BSK_LPS_CD40: BioMAP Diversity Plus: LPS Assay for CD40 Biomarker Activity (AID 2283076). The note with it: primary human HUVEC with PBMC; actives raise or lower the signal. Put shortly:
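ELISA readout of CD40 in HUVEC/PBMC co-culture (BSK_LPS system), 24 h post-dosing; bidirectional curve fit, DMSO baseline; parallel SRB total-protein staining for cytotoxicity.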

Read-out in test [6]: E-selectin (Homo sapiens) (UniProt P16581)
Description: BSK_LPS_Eselectin: BioMAP Diversity Plus: LPS Assay for Eselectin Biomarker Activity (AID 2283077). The following applies: primary human HUVEC with PBMC; actives raise or lower the signal. Put shortly: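 ELISA readout of E-selectin, 24 h post-dose, HUVEC + PBMC co-culture (LPS system). Gain or loss of signal vs DMSO baseline, bidirectional fit.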

Read-out in test [7]: Interleukin-8 (IL8), CXCL8 (gene 3576)
The test can be described thus: BSK_LPS_IL8: BioMAP Diversity Plus: LPS Assay for Interleukin-8 (IL8) Biomarker Activity (AID 2283078). The following applies: primary human HUVEC with PBMC; actives raise or lower the signal. Put shortly: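 HUVEC + PBMC co-culture, LPS-activated; test chemicals dosed, IL-8 read by ELISA at 24 h. Bidirectional curve fit vs DMSO baseline (gain or loss of signal).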

The nature of test [8]: BSK_LPS_SRB: Viability Assessment in the BioMAP Diversity Plus: LPS Assay (AID 2283079).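 Note: total protein by sulforhodamine B absorbance as a cytotoxicity measure; measured one day after compound addition; fitted in both directions against DMSO so loss or gain of signal counts.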 The following applies: primary human HUVEC with PBMC. Put shortly: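 HUVEC + PBMC co-culture, LPS-stimulated; compound 24 h. 10% TCA fix, 0.1% SRB stain, A560. Bidirectional fit vs DMSO.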
Read-out in test [9]: Interleukin-1 alpha (IL1a), IL1A (gene 3552)
Description: BSK_LPS_IL1a: BioMAP Diversity Plus: LPS Assay for Interleukin-1 alpha (IL1a) Biomarker Activity (AID 2283080). The note with it: primary human HUVEC with PBMC; actives raise or lower the signal. Put shortly:
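HUVEC/PBMC co-culture, LPS system; 24 h after dosing; IL-1a by ELISA; gain or loss of signal fitted bidirectionally vs DMSO baseline.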

E-selectin (Homo sapiens), sequence (P16581 whole entry, looked up): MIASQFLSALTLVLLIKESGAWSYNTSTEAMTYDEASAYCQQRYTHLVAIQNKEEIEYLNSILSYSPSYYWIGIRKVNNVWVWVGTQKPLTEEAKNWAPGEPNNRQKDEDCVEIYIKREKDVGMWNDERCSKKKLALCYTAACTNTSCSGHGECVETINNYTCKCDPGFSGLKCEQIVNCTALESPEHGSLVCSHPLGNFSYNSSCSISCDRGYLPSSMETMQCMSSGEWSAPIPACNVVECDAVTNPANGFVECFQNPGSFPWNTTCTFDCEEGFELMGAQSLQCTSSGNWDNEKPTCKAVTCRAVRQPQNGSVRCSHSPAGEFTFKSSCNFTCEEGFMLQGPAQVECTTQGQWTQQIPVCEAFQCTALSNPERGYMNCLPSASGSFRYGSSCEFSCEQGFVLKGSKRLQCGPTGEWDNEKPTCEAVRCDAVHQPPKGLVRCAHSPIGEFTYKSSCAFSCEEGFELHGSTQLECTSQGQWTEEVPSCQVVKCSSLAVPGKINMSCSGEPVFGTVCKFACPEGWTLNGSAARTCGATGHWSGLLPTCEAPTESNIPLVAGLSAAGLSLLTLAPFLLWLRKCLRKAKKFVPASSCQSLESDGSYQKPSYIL

As to `CCN(CC)c1ccc2c(c1)Oc1cc(N(CC)CC)ccc1C21OC(=O)c2ccccc21`, the outcome is “inactive” in test [1]; “inactive” in test [2]; “inactive” in test [3]; “inactive” in test [4]; “inactive” in test [5]; “inactive” with CD40, CD40 (gene 958). In addition, the outcome in test [6], in test [8] and in [9] was inactive. Also, the AC50 in test [7] was 6.55 µM (active).

For the compound `O=C(O)C(F)(F)C(F)(F)C(F)(F)OC(F)(C(F)(F)F)C(F)(F)F`, the outcome in [1], in test [3], in [4], in [5], in test [6] and in test [8] was inactive. For the same compound, the result in test [9] was inactive. Besides, the AC50 in test [4] was 24.7 µM (active); in test [7], 7.64 µM (active) and 9.75 µM (active).

With `C=CC(=O)OCC(F)(F)C(F)(F)C(F)(F)C(F)(F)C(F)(F)C(F)(F)C(F)(F)C(F)F`, the result in [1], in [3], in test [4], in test [5], in [6] and in [7] was inactive. Also, the outcome in test [8] and in test [9] was inactive. Also, the AC50 in [3] is 30 µM (active).

`OCC(F)(F)C(F)(F)C(F)(F)C(F)(F)C(F)(F)C(F)(F)C(F)(F)C(F)(F)CO`: the concentration at half-maximal activity (AC50) in test [1] is 55.2 µM (active) and 48.6 µM (active); in [3] it was 50.8 µM (active) and 42.3 µM (active); in test [4], 50.3 µM (active) and 49.4 µM (active); in [6], 0.559 µM (active). Further, the outcome in test [5] is “inactive”; in the test with CD40, CD40 (gene 958), “inactive”; in test [6], “inactive”; in test [7] it was “inactive”; in test [8] it was “inactive”; in test [9] it was “inactive”.

Turning to `CCOC(C=C(C)CCC=C(C)C)OCC`, the AC50 in test [1] is 31.2 µM (active); in test [2], 3.97 µM (active); in test [4], 20 µM (active); in [5] it was 3.97 µM (active); with CD40, CD40 (gene 958), 30 µM (active); in [6], 35 µM (active). In addition, the AC50 was 31.9 µM (active) in test [8] and 32.9 µM (active) in [9]. In addition, in [7], the result was inactive.

Consider `CCN(CC)c1ccc(C=O)cc1`, for which the outcome in test [1] was “inactive”; in test [2], “inactive”; in test [3] it was “inactive”; in test [4], “inactive”; in test [5], “inactive”; with CD40, CD40 (gene 958), “inactive”. Further, the result in [6], in [7], in test [8] and in test [9] was inactive.

`Cc1cc(C)c(O)c(C(C)(C)C)c1`: the AC50 in [1] was 28.8 µM (active); in test [2], 30.8 µM (active); in [3] it was 32.8 µM (active); in test [4], 30.2 µM (active); in test [5], 30.9 µM (active); with CD40, CD40 (gene 958), 30.9 µM (active). In addition, the figures for the AC50 in test [6], in test [8] and in test [9] were 32.1 µM (active), 36.3 µM (active) and 32.7 µM (active), respectively. Also, in [7], the outcome was inactive.

For the compound `CCN(CC)c1ccc(N=Nc2ccccc2)cc1`, the result in test [1], in test [2], in test [3], in test [5] and in test [6] was inactive. Also, the AC50 is 9.24 µM (active) in test [4], 20 µM (active) in test [7], 29.6 µM (active) in [8] and 34.4 µM (active) in test [9].

Consider `O=C=NCc1cccc(CN=C=O)c1`, for which the outcome in test [1] was “inactive”; in [2], “inactive”; in test [3], “inactive”; in test [4], “inactive”; in [5] it was “inactive”; in the test with CD40, CD40 (gene 958) it was “inactive”. In addition, the result in test [6], in [7], in test [8] and in test [9] was inactive.

As to `FC(F)(F)C(F)(F)C(F)(F)C(F)(F)C(F)(F)C(F)(F)C(F)(F)CCI`, the outcome in test [1] is “inactive”; in [3], “inactive”; in [4], “inactive”; in test [5] it was “inactive”; in the test with CD40, CD40 (gene 958) it was “inactive”; in [6], “inactive”. The outcome in test [7], in test [8] and in [9] was inactive. Also, the AC50 in test [3] is 3.94 µM (active).

On to `Cc1cnccn1`, for which the result in test [1], in test [2], in test [3], in test [4], in test [5] and in test [6] was inactive. The result in test [7], in test [8] and in [9] was inactive.

In the case of `CCN(CC)c1ccc(C=O)c(O)c1`, the outcome in [1], in [2], in [3], in [4], in test [5] and in test [6] was inactive. Besides, the outcome in test [7], in [8] and in test [9] was inactive.

Take `O=C=Nc1cccc2c(N=C=O)cccc12`: the outcome in [1] is “inactive”; in test [2], “inactive”; in [3], “inactive”; in test [4], “inactive”; in test [5], “inactive”; with CD40, CD40 (gene 958), “inactive”. Besides, the outcome in [6], in test [7], in [8] and in [9] was inactive.

On to `NS(=O)(=O)C(F)(F)C(F)(F)C(F)(F)C(F)(F)C(F)(F)C(F)(F)F`, for which the outcome in test [1], in test [3], in test [4], in test [5], in test [6] and in test [7] was inactive. In addition, the result in [8] and in test [9] was inactive. The AC50 in test [4] is 14.6 µM (active); in test [8], 40.1 µM (active).

Turning to `O=C1C=CC(=O)N1c1ccc(Cc2ccc(N3C(=O)C=CC3=O)cc2)cc1`, the AC50 is 2.2 µM (active) in test [1]; 3.46 µM (active) in test [2]; 1.99 µM (active) in test [3]; 5.44 µM (active) in test [4]; 5.55 µM (active) in test [5]; 12.4 µM (active) in test [6]. The AC50 in [7] is 20 µM (active); in test [8], 14.6 µM (active); in test [9] it was 8.38 µM (active).

`O=C(O)CCC(F)(F)C(F)(F)C(F)(F)C(F)(F)C(F)(F)C(F)(F)C(F)(F)F`: the outcome in test [1] is “inactive”; in test [3], “inactive”; in [4] it was “inactive”; in test [5] it was “inactive”; with CD40, CD40 (gene 958), “inactive”; in test [6], “inactive”. Also, the outcome in test [7], in test [8] and in test [9] was inactive.

For `Cc1cc(O)c(C(C)(C)C)cc1C(C)(C)C`, the AC50 in test [1] is 2.05 µM (active); in test [2] it was 3.85 µM (active); in test [3], 3.37 µM (active); in [4], 5.96 µM (active); in test [5], 3.78 µM (active); with CD40, CD40 (gene 958), 5.28 µM (active). In addition, the AC50 was 6.95 µM (active) in [6], 9.26 µM (active) in [7], 7.74 µM (active) in test [8] and 5.31 µM (active) in [9].
